# Source: the supplement of paper PMC7156485
# ± gives the standard deviation of the averaged measurements.
# Legend:
# Conditions in all cases: concentration: 10 µM; 24 h
# [1] = tested on: HCC1569; assay: cell number relative to DMSO (% of DMSO); higher = more cells (less growth inhibition / toxicity)
# How it was run: (§1)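 Compounds were applied at 10 µM for 24 h at 37 °C, in triplicate, to HCC1569 and TDF cells. The cells were then fixed and stained for H1.0, and nuclei were counterstained with DAPI. Nuclear H1.0 intensity or cell number is reported relative to the plate control as a percent, taking the median of replicates. Smoothing for positional effects was applied to HCC1569 values only.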
# [2] = tested on: TDF; assay: as above
# How it was run: as §1
# [3] = tested on: TDF; assay: H1.0 immunofluorescence intensity relative to DMSO (% of DMSO); higher = stronger H1.0 induction, active = 120 or more
# How it was run: as §1
# [4] = tested on: HCC1569; assay: H1.0 immunofluorescence intensity relative to DMSO (% of DMSO); higher = stronger H1.0 induction, active = 140 or more
# How it was run: as §1
# 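Wherever H1.0 immunofluorescence intensity relative to DMSO is given: TDF is a line of transformed human dermal fibroblasts of mesenchymal origin.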
# 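Wherever cell number relative to DMSO is given: TDF denotes transformed human dermal fibroblasts of mesenchymal origin.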
smiles,measurement,setting,value
CC=C1CC(C)C(C)(O)C(=O)OCC2=CCN3CCC(OC1=O)C23 (stereo unspecified) [Senecionine],cell number,[1],98.6
same,cell number,[2],101
same,H1.0 immunofluorescence intensity,[3],108 (inactive)
same,H1.0 immunofluorescence intensity,[4],91.8 (inactive)
CCCCCC=CCC=CCC=CC=CC(CCCC(=O)O)OO (stereo unspecified),cell number,[1],101
same,cell number,[2],100
same,H1.0 immunofluorescence intensity,[3],98.5 (inactive)
same,H1.0 immunofluorescence intensity,[4],106 (inactive)
CP(=O)([O-])C1=CC[NH2+]CC1,cell number,[1],96.6
same,cell number,[2],98.6
same,H1.0 immunofluorescence intensity,[3],91.8 (inactive)
same,H1.0 immunofluorescence intensity,[4],102 (inactive)
CC[N+](CC)(CC)CC.[Cl-] [Tetraethylammonium chloride],cell number,[1],101
same,cell number,[2],108
same,H1.0 immunofluorescence intensity,[3],90.2 (inactive)
same,H1.0 immunofluorescence intensity,[4],108 (inactive)
"Br.CCCN1CCc2cc(O)cc3c2C1Cc1ccc(O)c(O)c1-3 (stereo not drawn) [R(-)-2,10,11-Trihydroxy-N-propylnoraporphine hydrobromide]",cell number,[1],95.1
same,cell number,[2],110
same,H1.0 immunofluorescence intensity,[3],89.2 (inactive)
same,H1.0 immunofluorescence intensity,[4],100 (inactive)
CCC(C(N)=O)N1CCCC1=O (stereo unspecified) [Levetiracetam],cell number,[1],102
same,cell number,[2],105
same,H1.0 immunofluorescence intensity,[3],95.2 (inactive)
same,H1.0 immunofluorescence intensity,[4],101 (inactive)
"CC1OCC(C[N+](C)(C)C)O1.[I-] (single isomer, unassigned; (+)) [(+)-cis-Dioxolane iodide]",cell number,[1],102
same,cell number,[2],103
same,H1.0 immunofluorescence intensity,[3],96 (inactive)
same,H1.0 immunofluorescence intensity,[4],99.6 (inactive)
CN[C@@H]1Cc2cccc3[nH]c(=O)n(c23)C1.O=C(O)C=CC(=O)O,cell number,[1],101
same,cell number,[2],105
same,H1.0 immunofluorescence intensity,[3],92.5 (inactive)
same,H1.0 immunofluorescence intensity,[4],89.2 (inactive)
CC(C)(OO)c1ccccc1 [Cumene hydroperoxide],cell number,[1],101
same,cell number,[2],113
same,H1.0 immunofluorescence intensity,[3],105 (inactive)
same,H1.0 immunofluorescence intensity,[4],99.6 (inactive)
CCCN1CCCC(c2cccc(O)c2)C1.Cl (stereo not drawn) [R(+)-3PPP hydrochloride],cell number,[1],104
same,cell number,[2],106
same,H1.0 immunofluorescence intensity,[3],88.2 (inactive)
same,H1.0 immunofluorescence intensity,[4],103 (inactive)
"CCCCCC=CCC=CCC=CCC=CCCCCCC(=O)NCCO [Anandamide (22:4,n-6)]",cell number,[1],102
same,cell number,[2],104
same,H1.0 immunofluorescence intensity,[3],102 (inactive)
same,H1.0 immunofluorescence intensity,[4],98.3 (inactive)
NC(=NCCCC(N)C(=O)O)N[N+](=O)[O-] [NG-Nitro-L-arginine],cell number,[1],104
same,cell number,[2],96.7
same,H1.0 immunofluorescence intensity,[3],89.6 (inactive)
same,H1.0 immunofluorescence intensity,[4],90 (inactive)
CCCN(CCC)C1CCc2ccc(O)cc2C1 (racemic),cell number,[1],102
same,cell number,[2],111
same,H1.0 immunofluorescence intensity,[3],88.7 (inactive)
same,H1.0 immunofluorescence intensity,[4],95.4 (inactive)
CCCC[N+]1(C)C2CC(OC(=O)C(CO)c3ccccc3)CC1C1OC12.[Br-] (stereo unspecified) [Scopolamine N-butylbromide],cell number,[1],99.1
same,cell number,[2],111
same,H1.0 immunofluorescence intensity,[3],93.6 (inactive)
same,H1.0 immunofluorescence intensity,[4],88.1 (inactive)
"CC1C2Cc3ccc(O)cc3C1(C)CCN2CC1CC1 (single isomer, unassigned; (+)) [(+)-Cyclazocine]",cell number,[1],102
same,cell number,[2],92.2
same,H1.0 immunofluorescence intensity,[3],96.9 (inactive)
same,H1.0 immunofluorescence intensity,[4],86.8 (inactive)
"O=C(O)C=CC(=O)O.O=[N+]([O-])c1ccc2nc(N3CCNCC3)ccc2c1 [Quipazine, 6-nitro-, maleate]",cell number,[1],96.6
same,cell number,[2],95.5
same,H1.0 immunofluorescence intensity,[3],95.2 (inactive)
same,H1.0 immunofluorescence intensity,[4],107 (inactive)
Cc1nccc2c1[nH]c1ccccc12 [Harmane],cell number,[1],100 ± 0.98
same,cell number,[2],106 ± 11
same,H1.0 immunofluorescence intensity,[3],97 (inactive)
same,H1.0 immunofluorescence intensity,[4],96.7 (inactive)
C#CCN(C)C(C)Cc1ccccc1.Cl [(R)-(-)-Deprenyl.HCl],cell number,[1],104
same,cell number,[2],103
same,H1.0 immunofluorescence intensity,[3],97.8 (inactive)
same,H1.0 immunofluorescence intensity,[4],101 (inactive)
CC(NC(C)(C)C)C(=O)c1cccc(Cl)c1 (stereo unspecified) [Amfebutamone],cell number,[1],96.8
same,cell number,[2],108
same,H1.0 immunofluorescence intensity,[3],97.2 (inactive)
same,H1.0 immunofluorescence intensity,[4],116 (inactive)
